TGFb inhibitor: TGF-b pathway inhibition | HepG2 CAGA-GFP TGF-b/SMAD3 reporter, GFP fluorescence, 18 h; TGF-beta stimulated, 500 pg/mL final | Potency, µM (top dose mostly 46.1 µM), for inactives: at the top dose activity, negative = inhibition, most hits filed as inhibitors | 410,000 compounds, 1.2% hits; note: potency is the fitted concentration of half-maximal effect; % is set by controls: 0 for no effect and ±100 for the full control effect; nearly all actives have a fitted effect of over 65% in size
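HEPG2 CAGA-GFP reporter cells (1000/well, DMEM with 1% FBS) received compounds, then recombinant TGF-beta at 500 pg/mL final for 18 hours at 37 degrees C. Per-cell GFP summed per well was normalised to unstimulated and stimulated DMSO controls before curve fitting.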
ATXN2 expr inh: inhibitors of ATXN2 expression. 360,000 compounds, 0.72% hits. HEK-293 ATXN2-luciferase reporter, luminescence, 24 h. Potency, µM (titrated, usually from 57 µM), for the others: at the highest dose activity change, negative = inhibition, usual class: inhibitors; note: potency is the fitted concentration of half-maximal effect; % is set by controls: 0 for no effect and ±100 for the full control effect; nearly all actives have a fitted effect of over 55% in size
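qHTS (up to 57 uM final) was run with 24 h compound exposure of reporter cells at 37 °C. Each well was multiplexed: SteadyGlo luminescence measured ATXN2-luciferase expression after a fluorogenic Gly-Phe-AFC viability readout (25 uM final).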
Six1-Eya2 inh: Six1/Eya2 interaction inhibition | AlphaScreen GST-Six1/His-Eya2 binding, biochemical; stronger effect = lower value | activity change, % (concentration not given with the values) | 360,000 compounds, 0.56% hits; in the data active = activity change below about -65%; inconclusive = mostly about -30% to -63%; note: % is set by controls: 0 for no effect and ±100 for the full control effect
Target sequence (O00167 whole entry, looked up): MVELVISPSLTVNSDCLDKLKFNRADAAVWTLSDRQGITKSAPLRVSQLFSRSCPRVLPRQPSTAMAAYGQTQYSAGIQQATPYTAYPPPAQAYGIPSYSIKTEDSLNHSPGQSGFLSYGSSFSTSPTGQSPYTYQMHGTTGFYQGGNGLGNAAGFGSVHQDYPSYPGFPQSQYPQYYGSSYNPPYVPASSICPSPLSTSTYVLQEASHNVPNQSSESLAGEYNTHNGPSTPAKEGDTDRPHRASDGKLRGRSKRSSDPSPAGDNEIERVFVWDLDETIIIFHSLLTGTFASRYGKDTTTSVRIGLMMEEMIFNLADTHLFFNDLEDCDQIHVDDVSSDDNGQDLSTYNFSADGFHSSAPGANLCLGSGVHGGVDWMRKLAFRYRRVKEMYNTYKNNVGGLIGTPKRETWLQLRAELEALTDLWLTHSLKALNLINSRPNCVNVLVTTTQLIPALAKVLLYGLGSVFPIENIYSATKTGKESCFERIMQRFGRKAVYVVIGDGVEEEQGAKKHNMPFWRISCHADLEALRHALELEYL
Target sequence (Q15475 whole entry, looked up): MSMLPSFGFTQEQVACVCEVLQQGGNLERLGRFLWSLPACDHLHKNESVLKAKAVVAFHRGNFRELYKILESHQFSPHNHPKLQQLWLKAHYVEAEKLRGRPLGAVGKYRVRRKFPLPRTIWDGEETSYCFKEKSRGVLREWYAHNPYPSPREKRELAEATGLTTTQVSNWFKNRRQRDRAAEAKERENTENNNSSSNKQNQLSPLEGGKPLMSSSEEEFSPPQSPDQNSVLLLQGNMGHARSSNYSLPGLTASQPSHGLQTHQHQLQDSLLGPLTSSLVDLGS
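Homogeneous AlphaScreen proximity assay pairing GST-Six1 with His-tagged Eya2 (added as 5X mix: 250 nM and 500 nM) in 50 mM Tris pH 8.0, 300 mM NaCl, 1 mM TCEP. Glutathione donor and nickel acceptor beads; 1 h, 37 °C, dark.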
HepG2 viability: counter-screen for TGF-b inhibitors: cytotoxicity in HepG2 cells | 410,000 compounds, 0.76% hits | HepG2 CAGA-GFP viability, ATP luminescence, 18 h | Potency, µM (titrated, usually from 46.1 µM), for the others: at the top dose activity change, negative = cytotoxicity, actives largely listed as cytotoxic | AID 588856; note: potency is the fitted concentration of half-maximal effect
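CellTiter-Glo luminescence gave cytotoxicity after 18 hours at 37 degrees C. The cells were HepG2 CAGA-GFP in 1% FBS DMEM, stimulated with 500 pg/mL TGF-beta after compound addition. %Activity was normalised to no-cell wells (complete cell-killing) and DMSO (no toxicity), and curves were fitted and classified.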
CtBP-E1A blk: inhibitors of CtBP/E1A interaction. 340,000 compounds, 0.49% hits. AID 651724. AlphaScreen GST-E1A/His-CtBP binding, 1536-well; stronger effect = lower value. activity change, % (concentration not given with the values); in the data active = activity change below about -65%; inconclusive = mostly about -30% to -63%; note: % is set by controls: 0 for no effect and ±100 for the full control effect
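Protein mix (5X: 125 nM each GST-E1A, His-CtBP) was incubated with pinned compound 2 h at 37 deg C in dark, in 50 mM Tris pH 8.0 buffer with 300 mM NaCl. Glutathione donor and nickel acceptor beads followed; AlphaScreen signal read after 1 h.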
S2 tox: cell viability loss in ATXN counter-screen; 400,000 compounds, 0.49% hits; S2 cells (HEK-293 line with an ATXN2-luciferase reporter) viability, CellTiter-Fluor protease fluorescence, 24 h; Potency, µM (highest dose often 56.7 µM), most hits filed as cytotoxic; note: potency is the fitted concentration of half-maximal effect; nearly all actives have a fitted effect of over 40% in size
Numbers without * were called inactive; i = inactive; ? = inconclusive; . = not tested or not shown; [ ] = remark or other dose. Shown are actives, neighbours in structure and some others; about 2.8% of the full set was active somewhere. Unless noted, calls come from the whole dose curve; as a rule, active = well fitted curve in the direction sought with a large enough effect; inconclusive = small, poorly fitted or top-dose-only effect, or another doubt; inactive = no such curve, though single readings can be large; an effect the other way counts as inactive or inconclusive.

SMILES | TGFb inhibitor | ATXN2 expr inh | Six1-Eya2 inh | HepG2 viability | CtBP-E1A blk | S2 tox
CCOC(=O)[C@]12Cc3cc(Cl)ccc3[C@H]1N(C1CCCCC1)C(=O)c1ccccc12 | . | 3.16µM* | -4.3 | . | -1.3 | 3.55µM*
CCNC(=O)C[C@@H]1N=C(c2ccc(Cl)cc2)c2cc(OC)ccc2-n2c(C)nnc21 | . | 63.5% | . | . | . | .
COc1ccc(CN2Cc3cnnn3-c3ccccc3C2C#N)cc1 (stereo unspecified) | ? | ? | -8.4 | 11.2µM* | -12.4 | .
CCCCCC(=O)N[C@@H](c1ccccc1)[C@@H](O)C(=O)O[C@H]1C[C@@]2(O)[C@@H](OC(=O)c3ccccc3)C3[C@](C)(C(=O)[C@H](O)C(=C1C)C2(C)C)[C@@H](OC1OCC(O)C(O)C1O)C[C@H]1OC[C@@]31OC(C)=O (stereo partly specified) | -10.4% | -19.3% | -89.7* | 1.2% | -21.6 | ?
CCCCNC(C)(C)[P+](=O)O | . | . | . | . | . | i
Cn1ncnc2c(=O)n(C)c(=O)nc1-2 | 0.112µM* | 3.55µM* | -2.7 | 0.199µM* | ? | 4.47µM*
C=C1C[C@H]2[C@H]3CCC(=O)[C@@]3(C)CC[C@@H]2[C@@]2(C)C=CC(=O)C=C12 | . | -0.9% | . | . | . | .
COc1ccc(S(=O)(=O)N(C)C[C@H]2OCCCC[C@H](C)Oc3ccc(N(C)C)cc3C(=O)N([C@H](C)CO)C[C@@H]2C)cc1 | 6.2% | 8.2% | -6.7 | 0.9% | -4.9 | i
Cc1ccc(-c2nc3c(=O)n(C)c(=O)nc-3n(C)n2)cc1 | 0.794µM* | . | . | 1µM* | . | .
CC(=O)c1ccc(N2CCN(S(=O)(=O)c3cc(-c4onc(C)c4C)ccc3C)CC2)cc1 | ? | . | . | -20.8% | . | .
O=C(Oc1ccc([N+](=O)[O-])cc1)N1CCN(Cc2cccc(Oc3ccccc3)c2)CC1 | . | -13.1% | . | . | . | .
Cc1cc2c(C(C)C)c(O)c(O)c(C=O)c2c(O)c1-c1c(C)cc2c(C(C)C)c(O)c(O)c(C=O)c2c1O | 1.12µM* | ? | . | 1.41µM* | . | 25.1µM*
CCC12CN3CC(CC)(CN(C1)C3c1ccccn1)C2=O (stereo unspecified) | -1.2% | -4.0% | . | 5.1% | . | i
C#CCOCCOCCOCCNc1nc(N2CCN(C(=O)CCCCCCCCCCNC(=O)[C@H]([C@@H](C)CC)n3cc(CCCCN=C(N)N)nn3)CC2)nc(N2CCN(C(=O)CCCCCCCCCCNC(=O)[C@H](CO)n3cc(CCCCCN)nn3)CC2)n1 | ? | 28.2µM* | -13.6 | -88.3% | ? | 15.8µM*
c1ccc(N2CCN(c3ccccc3)CC2)cc1 | -12.2% | . | . | -0.4% | . | .
CC1Cc2ccccc2N1NC(=O)c1ccc(Cl)c(S(N)(=O)=O)c1 (stereo unspecified) | 0.4% | -9.1% | -85.5* | 1.7% | -12.1 | i
C[C@H]1[C@@H]2Cc3ccc(O)cc3[C@@]1(C)CCN2C | . | -9.1%[288 µM] | . | . | . | ?
O=C(Cn1c(=O)oc2cc(S(=O)(=O)N3CCCCC3)ccc21)N1CCCCC1 | 48.8% | . | 6.7 | 33.7% | . | i
CCOC(=O)[C@]12Cc3cc(Cl)ccc3[C@H]1N(C)C(=O)c1ccccc12 | . | 2.2% | -2.9 | . | -0.3 | i
Cc1ccc(-c2nnc(Nc3ccc(Br)cc3)c3ccccc23)cc1S(=O)(=O)NCc1nc2ccccc2[nH]1 | ? | -26.1% | . | -4.7% | . | i
CCNC(=O)CC1N=C(c2ccc(Cl)cc2)c2cc(OC)ccc2-n2c(C)nnc21 (stereo unspecified) | . | 77.3% | . | . | . | .
O=C(Cn1c(=O)oc2cc(S(=O)(=O)NCc3ccccc3)ccc21)NCc1ccccc1Cl | ? | . | . | -64.0% | . | .
O=C(Nc1ccc(OC(F)(F)F)cc1)Oc1ccccc1N1CCCCC1 | 12.6µM* | . | 2.6 | -102.2% | . | ?
Cc1c(NS(=O)(=O)c2ccccc2)ccc([N+](=O)[O-])c1Cl | 11.2µM* | ? | 0.5 | -24.6% | 0.5 | ?
O=[N+]([O-])c1ccc(Sc2nc3ccccc3o2)c([N+](=O)[O-])c1 | ? | ? | -4.4 | 12.6µM* | 4.0 | .
SMILES | TGFb inhibitor | ATXN2 expr inh | Six1-Eya2 inh | HepG2 viability | CtBP-E1A blk | S2 tox
CCc1ccc(C2CCNCC2)cc1 | . | -15.8% | . | . | . | i
CN(C)[C@@H]1C(=O)C(C(N)=O)=C(O)[C@@]2(O)C(=O)C3=C(O)c4c(O)cccc4[C@@](C)(O)C3[C@H](O)C12 (stereo partly specified) | 23.8% | -1.2% | -9.3 | -5.0% | -66.9* | i
CC#C[C@]1(O)CC[C@H]2[C@@H]3C[C@H](C)C4=CC(=O)CC[C@]4(C)[C@H]3CC[C@@]21C | . | -26.6% | . | . | . | i
CCOC(=O)c1c(-n2c(C)cc(C=C3C(=O)NC(=O)NC3=O)c2C)sc2c1CCCC2 | -14.3% | ? | -4.0 | -17.6% | 2.4 | i
CCOC(=O)[C@]12Cc3cc(Cl)ccc3[C@H]1N(CC(=O)OC)C(=O)c1ccccc12 | . | 7.08µM* | -1.3 | . | -4.1 | 7.94µM*
CCOC(=O)[C@]12Cc3cc(OC)ccc3[C@H]1N(C1CCCCC1)C(=O)c1ccccc12 | . | 4.47µM* | -1.8 | . | -10.4 | 7.08µM*
CN(C)[C@@H]1C(=O)C(C(N)=O)=C(O)[C@]2(O)C(=O)C3=C(O)c4c(O)cccc4[C@@](C)(O)[C@H]3[C@H](O)[C@@H]12 | . | . | . | . | . | i
O=C(Nc1ccc(OC(F)(F)F)cc1)Oc1ccccc1N1CCOCC1 | ? | -24.6% | -13.5 | -64.8% | -3.1 | i
CCOC(=O)[C@]12Cc3cc(Cl)ccc3[C@H]1N(C(C)C)C(=O)c1ccccc12 | . | 5.62µM* | 10.5 | . | -12.7 | 6.31µM*
COc1ccc(-c2cc(=NCCCCCC(=O)O)c3cc(C)ccc3o2)cc1 | ? | -2.1% | -83.0* | 5.7% | -90.4* | i
CN[C@@]1(c2ccccc2Cl)CCCCC1=O | . | . | . | . | . | i
Cc1c(N=Nc2c(O)n(Cc3ccccc3)c(=O)[nH]c2=O)c(=O)n(-c2ccccc2)n1C | -17.9% | ? | -89.3* | -25.4% | -71.7* | i
O=C1C=C(N2CC2)c2ccccc2C1=O | 15.8µM* | . | -13.2 | -110.0% | -7.1 | ?
CN1C2CCC1/C(=C/c1ccccn1)C(=O)/C2=C\c1ccccn1 | 2.82µM* | ? | -15.9 | 10µM* | 3.8 | ?
CC1Cc2ccccc2N1Cc1cccc(S(=O)(=O)N(C)C)c1 (stereo unspecified) | -9.0% | ? | -20.9 | 5.5% | -22.4 | ?
Cc1cccc(N2C(=O)NC(=O)/C(=C\c3cc(C)n(-c4sc5c(c4C#N)CCCC5)c3C)C2=O)c1C | 7.08µM* | -30.8% | -14.6 | 12.6µM* | -13.2 | i

Source: PubChem BioAssay (National Center for Advancing Translational Sciences (NCATS))
